In PubChem BioAssay (Tox21):
Several values for one entry are separate records, joined by “and”; a condition that tells them apart may be missing. Equal values may be shown once. Results filed as inconclusive are left out. Some structures have more than one record in an assay (separate samples or runs), and their calls can disagree. Activity calls are given as the source filed them. Calls follow the shape of the dose curve; as a rule, active = well fitted inhibition curve with a large enough effect in the repeat runs; inconclusive = weak or mixed curves; inactive = flat fitted curve, though single readings scatter.

Each molecule was assayed against Luciferin 4-monooxygenase (Photinus pyralis) (UniProt P08659) (assay: qHTS assay to identify small molecule inhibitors of firefly luciferase (AID 1224835; also: nearly all actives have a fitted effect of over 25% in size)). Details: purified P. pyralis luciferase, luminescence inhibition; series mostly up to 115 µM; activity change, negative = inhibition: at the top concentration.
Chain of Luciferin 4-monooxygenase (Photinus pyralis) (P08659 whole entry, looked up): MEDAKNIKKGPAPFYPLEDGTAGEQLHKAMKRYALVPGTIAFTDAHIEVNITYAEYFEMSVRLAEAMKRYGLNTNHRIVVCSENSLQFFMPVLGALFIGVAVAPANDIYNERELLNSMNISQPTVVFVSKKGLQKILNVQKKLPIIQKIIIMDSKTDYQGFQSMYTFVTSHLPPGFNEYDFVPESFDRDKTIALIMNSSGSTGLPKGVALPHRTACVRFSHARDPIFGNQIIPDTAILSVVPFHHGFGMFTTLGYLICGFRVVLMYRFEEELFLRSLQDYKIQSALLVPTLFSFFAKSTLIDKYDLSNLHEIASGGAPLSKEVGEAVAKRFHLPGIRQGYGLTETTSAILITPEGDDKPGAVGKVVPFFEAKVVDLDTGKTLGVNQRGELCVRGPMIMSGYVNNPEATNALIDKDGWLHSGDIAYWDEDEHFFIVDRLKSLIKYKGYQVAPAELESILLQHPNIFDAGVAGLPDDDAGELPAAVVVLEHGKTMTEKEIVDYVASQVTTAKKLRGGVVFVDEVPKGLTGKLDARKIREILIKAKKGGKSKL
Outline: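 Quantitative HTS format; KM concentrations of both substrates. Purified P. pyralis FLuc activity quantified from luminescence images.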
% is scaled to controls: 0 for no effect and ±100 for the full control effect; potency is read from the fitted curve at half-maximal effect.

Row | SMILES | activity change, negative = inhibition | Potency
1 | OC(CCN1CCCCC1)(c1ccccc1)C1CC2C=CC1C2 (stereo not given) | -0.328% [at 52.9 µM] (inactive) | –
2 | CC(=O)OCC(=O)[C@@]1(O)CC[C@H]2[C@@H]3CCC4=CC(=O)CC[C@]4(C)[C@H]3C(=O)C[C@@]21C | -1.24% [at 52.9 µM] (inactive) | –
3 | CC(C)(c1ccc(O)cc1)c1ccc(O)cc1 | – | 39.5 µM (active) and 36.2 µM (active)
4 | CCCN(CCC)CCc1cccc2c1CC(=O)N2 | 0.766% [at 52.9 µM] (inactive) | –
5 | Cc1ccc(=O)n(-c2ccccc2)c1 | 0.84% [at 52.9 µM] (inactive) | –
6 | CCCCCCCCCCCC | -4.69% (inactive) | –
7 | c1ccc([C@H]2CN3CCSC3=N2)cc1 | -1.74% [at 52.9 µM] (inactive) | –
8 | c1cnc(N2CCN(Cc3ccc4c(c3)OCO4)CC2)nc1 | 0.397% [at 52.9 µM] (inactive) | –
9 | COC(=O)c1c(Cl)c(Cl)c(C(=O)OC)c(Cl)c1Cl | – | inactive
10 | C[C@](N)(Cc1ccc(O)cc1)C(=O)O | 0.0392% [at 10.5 µM] (inactive) | –
11 | N[C@H](C(=O)O)c1ccc(O)cc1 | -0.257% [at 23.6 µM] (inactive) | –
12 | CCn1ccnc1CC1COc2ccccc2O1 (stereo not given) | 0.892% [at 52.9 µM] (inactive) | –
13 | CCN1CCC[C@H]1CNC(=O)c1cc(S(N)(=O)=O)ccc1OC | -0.963% [at 52.9 µM] (inactive) | –
14 | NC(CSCC(=O)O)C(=O)O (stereo not given) | -0.188% [at 52.9 µM] (inactive) | –
15 | COC(=O)C1=C(C)NC(C)=C(C(=O)OC)C1c1ccccc1[N+](=O)[O-] | – | 40 µM (active) and inactive
16 | CO[Si](CCCOCC1CO1)(OC)OC (stereo not given) | – | inactive
17 | CCn1nc(C(=O)O)c(=O)c2cc3c(cc21)OCO3 | 0.272% [at 52.9 µM] (inactive) | –
18 | COC(=O)[C@@H](N)Cc1ccc(O)c(O)c1 | 0.51% [at 52.9 µM] (inactive) | –
19 | C[C@H](NC(CCc1ccccc1)C(=O)O)C(=O)N1CCC[C@H]1C(=O)O (stereo not given in full) | -0.752% [at 52.9 µM] (inactive) | –
20 | CC(C)NCC(O)c1ccc(NS(C)(=O)=O)cc1 (stereo not given) | 4.24% (inactive) | –
